A short description of experiment [1]: qHTS assay to identify small molecule antagonists of the vitamin D receptor (VDR) signaling pathway - cell viability counter screen (AID 743225). Also: nearly all actives have a fitted effect of over 50% in size. In short, it runs like this: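 Cytotoxicity toward the VDR-bla HEK 293T line was scored by ATP-based CellTiter-Glo luminescence, read in the wells already used for the beta-lactamase readout after 16 h compound treatment under 3 nM 1-alpha,25-dihydroxyvitamin D3 stimulation.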
On the technique in general: Quantitative high-throughput screening tests each substance at several concentrations.

A short description of experiment [2]: qHTS assay to identify small molecule agonists of the NFkB signaling pathway (AID 1159509; active = well fitted curve in the direction sought with a large enough effect in the signal ratio in the repeat runs, not every such curve was filed as active; the % refers to the signal ratio; also: series mostly up to about 61 µM). The method in brief: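 NFkB-bla ME-180 cells with a beta-lactamase reporter under an NF-kB response element were plated overnight, treated with compounds in DMSO for 5 hr at 37 C, then loaded with FRET substrate for 1.5 hr at room temperature.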
Experiment [3] can be described thus: qHTS assay to identify small molecule agonists of the NFkB signaling pathway - cell viability counter screen (AID 1159515; calls by dose curve; also: series mostly up to about 61 µM; nearly all actives have a fitted effect of over 55% in size). The method in brief:
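5 hr compound treatment of NFkB-bla ME-180 cells (2,000/well, seeded overnight beforehand), followed by reporter substrate for 1.5 hr. CellTiter-Glo added afterward; luminescence after 30 min RT.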

Experiment [4] in a line: qHTS assay to identify small molecule agonists of the endoplasmic reticulum stress response signaling pathway - cell viability counter screen (AID 1159517; calls by dose curve;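 also: HeLa cells carrying an ER stress response element beta-lactamase reporter; series mostly up to about 61 µM; nearly all actives have a fitted effect of over 50% in size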). In short, it runs like this: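 Luminescence readout: CellTiter-Glo, 30 min RT, same wells as the ESRE-bla reporter read. HeLa ESRE-bla, 1,500 cells/well, o/n 37 C; cpd 5 hr 37 C/5% CO2.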
Experiment [5] is described as follows: qHTS assay to identify small molecule antagonists of the retinoid-related orphan receptor gamma (ROR-gamma) signaling pathway - cell viability counter screen (AID 1159520). Also: nearly all actives have a fitted effect of over 50% in size. The method in brief:
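Tet-on ROR gamma CHO cells (1,000/well) were plated 4 hr, given compounds in DMSO for 2 hr at 37 C, then induced with 1 uM final doxycycline for 16 hr. Viability was read as ATP by CellTiter-Glo luminescence after 30 min.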

The target in experiment [6] is Nuclear receptor ROR-gamma (Homo sapiens) (UniProt P51449). Put plainly: qHTS assay to identify small molecule antagonists of the retinoid-related orphan receptor gamma (ROR-gamma) signaling pathway (AID 1159521;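 also: CHO cells with doxycycline inducible ROR-gamma driving an RORE luciferase reporter; top concentration of the series differs between compounds; nearly all actives have a fitted effect of over 50% in size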). The method in brief:
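Readout: ONE-Glo luciferase luminescence, 30 min at room temperature. System: Tet-on RORγ CHO, RORE-LUC. Sequence: compound 2 h, doxycycline 1 uM final, 16 h at 37 C.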

A short description of experiment [7]: qHTS assay to identify small molecule agonists of the AP-1 signaling pathway - cell viability counter screen (AID 1159525; calls by dose curve; also: nearly all actives have a fitted effect of over 55% in size). In short, it runs like this: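 ME-180 AP-1-bla, 2500 cells/well, Opti-MEM + 0.5% dialyzed FBS; overnight 37 °C; cpd 15-pt titration, 5 h 37 °C; CellTiter-Glo 30 min RT; luminescence read; normalised to TOAB and DMSO controls.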
The target in experiment [8] is Retinoic acid receptor RXR-alpha (Homo sapiens) (UniProt P19793). Put plainly: qHTS assay to identify small molecule agonists of the RXR signaling pathway (AID 1159527; calls by dose curve; also: nearly all actives have a fitted effect of over 35% in size). In short, it runs like this: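 Reporter activation is measured as beta-lactamase activity via FRET substrate cleavage (emission 460/530 nm) in HEK 293T cells expressing an RXR-alpha-driven bla construct, following 16 hr compound exposure at 37 C.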
Retinoic acid receptor RXR-alpha (Homo sapiens), sequence (P19793 whole entry, looked up): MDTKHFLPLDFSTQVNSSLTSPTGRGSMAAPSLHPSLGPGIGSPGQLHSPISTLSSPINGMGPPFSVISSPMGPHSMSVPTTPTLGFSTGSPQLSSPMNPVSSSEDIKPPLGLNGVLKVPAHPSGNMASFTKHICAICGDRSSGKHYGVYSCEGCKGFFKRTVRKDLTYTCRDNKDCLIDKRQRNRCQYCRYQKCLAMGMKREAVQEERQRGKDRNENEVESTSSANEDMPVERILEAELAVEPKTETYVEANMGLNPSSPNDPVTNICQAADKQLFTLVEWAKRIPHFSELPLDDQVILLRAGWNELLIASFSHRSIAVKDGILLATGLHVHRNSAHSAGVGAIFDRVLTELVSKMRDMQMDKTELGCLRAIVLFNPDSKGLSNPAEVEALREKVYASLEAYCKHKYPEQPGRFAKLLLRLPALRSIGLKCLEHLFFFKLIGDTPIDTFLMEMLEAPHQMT

A short description of experiment [9]: qHTS assay to identify small molecule agonists of the RXR signaling pathway - cell viability counter screen (AID 1159529). The method in brief:
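Tox21 10K compounds were tested for cytotoxicity against GeneBLAzer RXR-alpha HEK 293T cells grown in 2% charcoal-stripped FBS. Exposure lasted 16 hr at 37 C, 5% CO2; viability read by CellTiter-Glo luminescence.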

Experiment [10] can be described thus: qHTS assay to identify small molecule antagonists of the retinoid acid receptor (RAR) signaling pathway - cell viability counter screen (AID 1159551). Also: nearly all actives have a fitted effect of over 35% in size. The method in brief:
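Seed C3RL4 cells; next day add compound, then retinol to 1 uM final; incubate 6 h at 37 C; add CellTiter-Glo; read luminescence after 30 min at RT.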

A short description of experiment [11]: qHTS assay to identify small molecule antagonists of the retinoic acid receptor (RAR) signaling pathway (AID 1159552; also: nearly all actives have a fitted effect of over 50% in size). The method in brief: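 Overnight-plated C3RL4 reporter cells get compound, then retinol to 1 uM final; plates sit 6 hr at 37 C, 5% CO2. A luciferase reagent is added and light output recorded after 30 min at room temperature.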
A short description of experiment [12]: qHTS assay to identify small molecule agonists of the retinoic acid receptor (RAR) signaling pathway (AID 1159553). Also: potency is read from the fitted curve at half-maximal effect. In short, it runs like this: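 Activation of retinol signaling was monitored via a RARE luciferase reporter in C3RL4 cells. After 6 hr compound treatment at 37 C, detection reagent was added for 30 min at room temperature before luminescence reading.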

Experiment [13] is described as follows: qHTS assay to identify small molecule agonists of the AP-1 signaling pathway (AID 1159526; calls by dose curve).
Experiment [14] is described as follows: qHTS assay to identify small molecule agonists of the endoplasmic reticulum stress response signaling pathway (AID 1159516; active = well fitted activation curve with a large enough effect in the signal ratio in the repeat runs, not every such curve was filed as active; the % refers to the signal ratio). In short, it runs like this: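 Reporter HeLa cells (ESRE-beta-lactamase) underwent 5 hr compound incubation at 37 C and 5% CO2 in quantitative HTS format. Detection followed 2 hr of FRET substrate loading at room temperature.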

This note sets out measurements from PubChem BioAssay (Tox21).

The structures appear in SMILES notation. Results filed as inconclusive are left out. The source made the active and inactive calls. Unless noted, calls follow the shape of the dose curve; as a rule, active = well fitted curve in the direction sought with a large enough effect in the repeat runs; inconclusive = weak or mixed curves; inactive = no such curve, though single readings can be large; an effect the other way counts as inactive or inconclusive.

Take `O=Cc1ccc([N+](=O)[O-])cc1`: the compound was classed as inactive in experiment [1], in experiment [2], in experiment [3], in experiment [4], in [7] and in experiment [8]. The compound was classed as inactive in [10] and in [11]. Also, the Potency entry in experiment [5], in experiment [6] and in experiment [9] was “inactive” each time. For the same compound, the Potency in [12] was 19.4 µM (active).
Consider `CC(=O)Nc1cccc(N)c1`, for which the compound was called inactive in [2], in experiment [3], in [4], in experiment [7] and in experiment [10]. Also, the Potency entry in experiment [5], in experiment [6], in experiment [13], in [9] and in [12] was “inactive” throughout.
Take `Cc1cc(SC2=C(O)C[C@@](CCc3ccc(N)cc3)(C(C)C)OC2=O)c(C(C)(C)C)cc1CO`: the call in experiment [1], in experiment [2], in experiment [3], in experiment [4] and in [10] was inactive. In addition, the Potency result in experiment [5], in [13] and in experiment [9] was “inactive” throughout.
Take `O=C(OCCOCCOCCOC(=O)c1ccccc1)c1ccccc1`: the compound was called inactive in [1], in experiment [2], in [3], in experiment [4], in experiment [7] and in experiment [10]. In addition, the Potency result in experiment [5], in [6], in [13] and in [9] was “inactive” in each case.
In the case of `Nc1ncnc2c1ncn2[C@@H]1O[C@H](CO)[C@@H](O)[C@H]1O`, the outcome in experiment [1], in experiment [2], in experiment [3], in experiment [4], in experiment [7] and in experiment [10] was inactive. Besides, the result in experiment [11] was inactive. Further, the Potency entry in experiment [5], in experiment [13], in experiment [9] and in experiment [12] was “inactive” throughout.
As to `O=C1OC(=O)C2CC=CCC12` (stereo not drawn), the outcome in experiment [1], in experiment [2], in experiment [3], in experiment [4], in experiment [7] and in experiment [10] was inactive. Besides, the compound was classed as inactive in experiment [11]. Moreover, the Potency result in experiment [5], in experiment [6], in experiment [13], in experiment [9] and in [12] was “inactive” in each case.
For `CCCCCCCCC(=O)OCC(C)OC(=O)CCCCCCCC` (stereo not drawn), the call in experiment [1], in [2], in [3], in experiment [4], in experiment [7] and in experiment [10] was inactive. For the same compound, the outcome in experiment [11] was inactive. Also, the Potency result in experiment [5], in experiment [6], in experiment [13], in [9] and in experiment [12] was “inactive” throughout.
In the case of `COc1ccc(/C=C/S(=O)(=O)NC(=O)c2ccc(C)cc2Cl)cc1`, the call in experiment [1], in experiment [2], in experiment [3], in experiment [4], in [7] and in experiment [10] was inactive. Further, in [11], the compound was called inactive. Also, the Potency entry in experiment [5], in experiment [6], in [13], in experiment [9] and in experiment [12] was “inactive” throughout.
With `N#Cc1ccc(CC(=O)c2cccc(C(F)(F)F)c2)cc1`, the compound was classed as inactive in experiment [2], in experiment [3], in experiment [4] and in experiment [10]. Besides, the Potency result in experiment [5], in experiment [6], in experiment [13], in [9] and in experiment [12] was “inactive” throughout.
For the compound `C=CC(=O)NC(C)(C)C`, the call in experiment [1], in experiment [2], in [14], in experiment [4], in [7] and in experiment [10] was inactive. Also, the compound was classed as inactive in experiment [11]. Besides, the Potency entry in [5], in experiment [6], in experiment [13], in [9] and in experiment [12] was “inactive” each time.
Regarding `C1=COCCC1`, the result in experiment [1], in experiment [2], in experiment [3], in experiment [4] and in [7] was inactive. The Potency result in experiment [5], in experiment [6], in [13], in experiment [9] and in experiment [12] was “inactive” throughout.
As for `CCCCCCCCCCCCCCCCN`, the compound was classed as inactive in experiment [1], in experiment [2], in experiment [3], in [4], in experiment [8] and in experiment [10]. The compound was classed as inactive in experiment [11]. The Potency entry in experiment [5], in [6], in [9] and in experiment [12] was “inactive” throughout.
For the compound `CCCC1CCOC(C)S1` (stereo not drawn), the call in experiment [1], in experiment [2], in experiment [3], in [4], in experiment [7] and in [10] was inactive. Also, the Potency result in experiment [5], in experiment [6], in experiment [13] and in experiment [9] was “inactive” each time.
As to `c1ccc(CCNc2nc(-c3ccccc3)cs2)cc1`, the result in experiment [1], in experiment [2], in experiment [3], in experiment [14], in [4] and in [8] was inactive. Besides, the outcome in experiment [10] and in experiment [11] was inactive. The Potency entry in experiment [5] and in experiment [9] was “inactive” each time. For the same compound, the Potency in [12] is 2.11 µM (active).
Take `Nc1nc(Cl)nc2c1ncn2[C@H]1C[C@H](O)[C@@H](CO)O1`: the call in [1], in experiment [2], in [3], in [4] and in experiment [7] was inactive. Moreover, the Potency result in experiment [5], in experiment [6], in experiment [13] and in experiment [9] was “inactive” in each case.
As to `COc1ccc(/C=C/c2cc(OC)cc(=O)o2)cc1`, the compound was called inactive in experiment [1], in experiment [2], in [3], in [4], in [7] and in experiment [10]. The result in [11] was inactive. Besides, the Potency entry in [5], in experiment [6], in experiment [13] and in experiment [9] was “inactive” throughout. In addition, in experiment [12], the Potency was 2.79 µM (active).
As for `S=c1[nH][nH]c(=S)s1`, the result in experiment [1], in experiment [2], in experiment [3], in experiment [4] and in [7] was inactive. The Potency result in experiment [5], in experiment [6], in [13] and in [9] was “inactive” in each case.
As for `C[C@@H](O)[C@H]1C(=O)N2C(C(=O)O)=C(S[C@@H]3CN[C@H](CNS(N)(=O)=O)C3)[C@H](C)[C@H]12`, the outcome in experiment [2], in [14], in experiment [4], in experiment [7] and in [10] was inactive. Besides, the Potency result in [5], in experiment [6], in experiment [13] and in experiment [9] was “inactive” each time.
In the case of `CC1(COc2ccc(CC3SC(=O)NC3=O)cc2)CCCCC1` (stereo not drawn), the result in [1], in [2], in experiment [3] and in [4] was inactive. Moreover, the Potency entry in experiment [5], in experiment [6], in [13] and in experiment [9] was “inactive” in each case.
`OCCOc1cccc(OCCO)c1`: the call in experiment [1], in [2], in experiment [3], in [4], in experiment [7] and in experiment [10] was inactive. For the same compound, the result in experiment [11] was inactive. Besides, the Potency entry in experiment [5], in [6], in experiment [13] and in experiment [9] was “inactive” each time.
On to `[O-][n+]1ccc(Cl)cc1`, for which the compound was called inactive in experiment [1], in experiment [2], in [3], in experiment [4], in experiment [7] and in [10]. Besides, the result in experiment [11] was inactive. For the same compound, the Potency result in [5], in experiment [6], in [13], in experiment [9] and in experiment [12] was “inactive” throughout.
Consider `COc1ccnc2c1CCCCC2S(=O)c1nc2ccccc2[nH]1` (stereo not drawn), for which the result in [1], in experiment [2], in [3], in experiment [4], in experiment [7] and in experiment [10] was inactive. Also, in experiment [11], the compound was classed as inactive. Moreover, the Potency result in [5], in [6] and in experiment [13] was “inactive” each time.
Take `COC(=O)C(C)(C)C`: the result in experiment [1], in experiment [2], in experiment [3], in [4], in experiment [7] and in [10] was inactive. Besides, in [11], the result was inactive. Besides, the Potency entry in experiment [5], in experiment [6], in [13] and in experiment [12] was “inactive” in each case.
Take `C=CCCC`: the compound was classed as inactive in experiment [1], in experiment [2], in [14], in [4], in experiment [7] and in experiment [10]. For the same compound, the outcome in experiment [11] was inactive. In addition, the Potency result in experiment [5], in [6], in experiment [13], in experiment [9] and in experiment [12] was “inactive” each time.
